# Source: PubChem BioAssay (National Center for Advancing Translational Sciences (NCATS))
# Compounds with a hit are over-represented: about 2.4% of the library has one in this group of screens.
# D2 ag-1 – human D2 receptor agonism in beta-arrestin assay | P14416 | DiscoveRx PathHunter D2 beta-arrestin, luminescence, 90 min; 100% = 57 uM dopamine signal | activation, % (concentration not given with the values) | 0.084% of 360,000 active; in the data active = activation above about 40%
# Target sequence (P14416 whole entry, looked up): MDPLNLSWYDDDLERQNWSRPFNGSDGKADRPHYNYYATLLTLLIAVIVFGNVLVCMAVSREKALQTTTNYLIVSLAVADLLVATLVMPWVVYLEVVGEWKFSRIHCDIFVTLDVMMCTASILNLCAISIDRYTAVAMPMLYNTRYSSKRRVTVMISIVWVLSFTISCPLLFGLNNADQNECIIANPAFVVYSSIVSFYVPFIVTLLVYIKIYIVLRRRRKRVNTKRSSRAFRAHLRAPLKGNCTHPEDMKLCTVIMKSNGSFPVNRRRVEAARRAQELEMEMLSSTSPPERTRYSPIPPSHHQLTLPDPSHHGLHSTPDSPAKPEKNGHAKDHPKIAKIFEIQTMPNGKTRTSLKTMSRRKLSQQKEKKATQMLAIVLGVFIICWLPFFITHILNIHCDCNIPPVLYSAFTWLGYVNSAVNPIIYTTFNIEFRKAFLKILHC
#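 Agonist mode: compounds alone added to overnight-plated D2 PathHunter cells for 90 min at 37 C, with 57 uM final dopamine (EC100) defining full response. Beta-arrestin recruitment detected by chemiluminescent reagent, read after 1 h at ambient temperature.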
# D2 antag – antagonizes the human D2 dopamine receptor; 2% of 340,000 active; inhibition, % at 10 µM; P14416; HEK293 TREx D2 cells, calcium flux, dopamine EC80; in the data active = inhibition above about 30%; inactive = below that, where a call was filed; note: 0% is about no effect
#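 Calcium mobilization kinetics were recorded at 1 s intervals in tetracycline-induced HEK293 T-REx D2 cells, first for 180 s after compound addition and then 180 s after EC80 dopamine.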
# D2 PAM-1 – human D2 receptor positive allosteric modulation. P14416. DiscoveRx D2 beta-arrestin cells, luminescence, 90 min; 100% = 57 uM dopamine signal. potentiation, % (test concentration not listed). 0.23% of 360,000 active; in the data active = potentiation above about 50%
#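 PathHunter beta-arrestin assay in DiscoveRx D2 cells. Compounds were added with an EC20 of dopamine (50 nM final) for 90 min at 37 deg C. Luminescence was read 1 h after detection reagent, with 57 uM dopamine as the EC100 control.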
# D2 ag-2 – D2 dopamine receptor (human) agonism; activation, % at 2 µM; P14416; 0.53% of 340,000 active; HEK293 T-REx D2 cells, calcium flux agonist mode;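 active = activation over 3 SD above normal in the single-dose calcium agonist read, cut at about 30% in these data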; note: 0% is about no effect
#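 HEK293 Trex D2 cells, tetracycline-induced, o/n 30 C 5% CO2; no-wash Ca dye, RT 30–90 min; 10-cycle baseline, 23 nl cpd added, kinetic Ca read 180 s; agonist hits = positive Ca response.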
# D2 PAM-2 – positively modulates the human D2 dopamine receptor allosterically; P14416; HEK293 T-REx D2, calcium flux, EC20 dopamine potentiation; potentiation, % at 10 µM; 0.34% of 340,000 active; AID 485347;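 active = potentiation over 3 SD above the plate norm, cut at about 30% in these data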; note: 0% is about no effect
#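 Using a no-wash calcium dye in inducible, force-coupled HEK293 Trex cells expressing D2, we tracked fluorescence each second for 180 s after compound, then for 180 s after EC20 dopamine to detect augmented signalling.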
# * hit, by the source's call; ? = inconclusive; . = no result given; ! = a repeat was not active.
SMILES,D2 ag-1,D2 antag,D2 PAM-1,D2 ag-2,D2 PAM-2
CC(C)(C)NC(=O)C(c1ccco1)N(C(=O)c1csnn1)c1ccccc1 (configuration not stated),-2,0,-7,-1,36*
CCOCCCn1c(=N)c(C(=O)NC2CCCC2)cc2c(=O)n3cc(C)ccc3nc21,.,.,.,1,4
CCOC(=O)C1(CCOC)CCN(Cc2nc(-c3cccs3)oc2C)CC1,-3,31*,-14,1,-22
Cc1onc(-c2ccccc2)c1C(=O)Nc1nnc(COc2ccc(Cl)cc2)s1,0,39*,?,1,.
Cc1cccc(N(CC(N)=O)C2SC(=O)N(Cc3cccc(C(=O)O)c3)C2=O)c1 (configuration not stated),.,.,.,1,-6
Cc1cccc(NC(=O)Cn2nnc(C(=O)NCc3cccs3)c2N)c1,.,.,.,0,2
CCOC(=O)c1c(C)[nH]c(N=Nc2ccccc2)c1C,-4,67*,-13,-1,5
COc1ccc2ccccc2c1/C=N/NC(=O)c1cccc(Br)c1,-4,10,-42,0,-14
CCC(OC(=O)c1ccco1)C(=O)NCc1ccc(C)cc1 (configuration not stated),-2,66*,2,1,-25
CSc1ccc(C2c3c(oc4ccc(F)cc4c3=O)C(=O)N2c2ccc(C)cn2)cc1 (configuration not stated),.,.,.,0,-3
CC(C)CN=C(NS(=O)(=O)c1ccccc1)C(Cl)(Cl)Cl,10,-6,77*,0,1
CCOc1ccc(CCNC(=O)Cc2ccc(NC(=O)N3CCSc4ncccc43)cc2)cc1,.,.,.,0,-3
Cc1ccc(Cl)cc1NC(=S)N(CCCN1CCN(C)CC1)Cc1cccs1,-7,45*,-18,2,-30
O=C(CS(=O)(=O)Cc1ccccc1)Nc1ccc(Cl)cn1,-2,52*,-8,1,0
Cc1cc(OCC(=O)Nc2ccc(Br)cc2)cc2c1C(=O)CC(C)(C)O2,-3,41*,-4,1,-3
C=C(C)[C@@H]1CC[C@]2(C(=O)O)CC[C@]3(C)[C@H](CC[C@@H]4[C@@]5(C)CC[C@H](O)C(C)(C)[C@@H]5CC[C@]43C)[C@@H]12,1,36*,3,0,5
N/C(=N\OS(=O)(=O)c1ccc2ccccc2c1)c1ccncc1,41*,-12,151*,-1,10
Cc1cc(C)nc(/N=C(\N)Nc2ccc(OCc3ccccc3)cc2)n1,-2,70*,-5,63*,-13
CCN1CCN(CCCN(Cc2ccco2)C(=S)Nc2ccc(C)c(Cl)c2)CC1,2,-15,-19,2,-6
CCN(CC)C(=O)c1c(NC(=O)c2ccccc2F)sc2c1CCC(C(C)(C)C)C2 (configuration not stated),.,.,.,2,-20
CCOC(=O)N1CCC(NC(=O)C2CCN(S(=O)(=O)c3cccc4cccnc34)CC2)CC1,-1,51*,-5,-1,-13
COc1cc2nc(CN3CCN(S(=O)(=O)c4ccc(C)c(C)c4)CC3)[nH]c(=O)c2cc1OC,5,-10,-3,0,32*
O=C(NCc1nc(-c2ccc(Cl)cc2)no1)c1ccco1,0,34*,-1,0,12
COc1ccc(S(=O)(=O)N2CCC(N3CCN(Cc4ccccc4)C(=O)C3=O)CC2)cc1,.,.,.,0,1
Cc1oc(-c2ccccc2Cl)nc1CSc1nc2c(c(=O)[nH]1)CCC2,14,35*,9,0,5
SMILES,D2 ag-1,D2 antag,D2 PAM-1,D2 ag-2,D2 PAM-2
COc1ccc(S(=O)(=O)N(CC(=O)Nc2ccc(C)cc2)c2ccc(C)cc2)cc1OC,.,.,.,1,-2
Cc1oc2ncn(CC(C)C)c(=O)c2c1C(=O)N1CCN(c2cccc(C(F)(F)F)c2)CC1,.,.,.,1,4
CC1(C(=O)NS(=O)(=O)c2ccccc2Cl)CCN1C(=O)Cc1cccs1 (configuration not stated),4,.,-7,.,.
CCC(C)NC(=O)c1ccc(Cn2c(=O)c3cccn3c3cccnc32)cc1 (configuration not stated),.,.,.,1,4
CC1Sc2ccc(S(=O)(=O)CCC(=O)Nc3ccc(C(C)C)cc3)cc2NC1=O (configuration not stated),3,52*,5,1,17
CN(C)/C=C1\Oc2ccc3ccccc3c2C1=O,2,-5,-3,-3,7
Cc1nc2sccn2c(=O)c1S(=O)(=O)Nc1ccc(N2CCN(C(=O)C(C)C)CC2)cc1,3,-5,1,-1,51*!
CC(=O)NC(c1cccc(F)c1)c1nc(-c2ccccc2C)cs1 (configuration not stated),-3,.,-5,.,.
Cc1ccccc1NC(=O)Cn1nnc(-c2ccc(CN3CCC(C)CC3)cc2)n1,0,33*,-15,2,-8
Cc1ccc(NC(=O)CC2SC(=O)NC2=O)cc1 (configuration not stated),-9,-8,-18,0,7
Cc1ccc(-n2c3nc(=O)[nH]c(=O)c-3cc3c(C)nn(-c4ccccc4)c32)cc1Cl,.,.,.,0,-14
O=C(CNc1ccccc1)N/N=C/c1ccc2c(c1)OCO2,0,37*,-10,0,-8
CCN(c1ccccc1C)S(=O)(=O)c1cc2c3c(c1)CCC(=O)N3CCC2,-4,21,-4,-1,41*
Cc1ccc2[nH]c(=O)c(CN(Cc3ccco3)C(=O)c3ccncc3)cc2c1,0,-2,-2,0,0
CCN1/C(=C/c2ccc3cc(C)ccc3[n+]2CC)Sc2ccccc21,0,5,-9,36*,10
C[C@H]1NC(=O)[C@@]2(C)[C@@H](c3ccccc3)[C@H]3COc4ccccc4[C@@H]3N2C1=O,1,0,2,1,-7
CCc1ccccc1NC(=O)CSc1nnc(-c2cc(OC)c(OC)c(OC)c2)o1,.,.,.,3,3
Cc1cc(C)cc(N2CCn3c2nc2c3c(=O)n(CCc3ccccc3)c(=O)n2C)c1,.,.,.,1,7
Nc1nnc(SCC(=O)NNC(=O)c2ccc(F)cc2)s1,-3,-39,-14,0,-7
CCCN1CCN(C(=O)Nc2cccc(C(F)(F)F)c2)CC1,-3,52*,-15,-1,-11
Cc1ccc(NC(=O)CN(C)C(=O)c2cccc(S(=O)(=O)NCc3ccccc3)c2)cc1,-3,46*,-38,0,-2
CCCC(=O)OCc1cnc(C)c2oc(=O)c(C(=O)Nc3ccccc3)cc12,.,.,.,.,0
Cc1csc(SC(C)C(=O)Nc2ccc(Cl)cn2)n1 (configuration not stated),-4,43*,-16,-1,-17
COc1cc(OC)c(NC(=O)c2cncn2-c2ccc(F)cc2)cc1Cl,2,.,-1,.,.
O=C(N/N=C/c1cc(Br)cs1)c1c[nH]c2ccccc12,-11,2,-14,0,4
